From PubChem BioAssay (EPA / NIEHS)
Results filed as inconclusive are left out. Calls of active or inactive are those of the source. The calls were made as follows, unless noted: active = hit-call score of the fitted dose curve at least 0.9, where 1 is the maximum; inactive = score below 0.9.

How the values were obtained:
[1] = IUF_NPC1b_proliferation_BrdU_72hr: Leibniz Research Institute for Environmental Medicine (IUF) 72-hour Neural Progenitor Cell Bromodeoxyuridine (BrdU) Proliferation Assay (NPC1b) (AID 2284207)
Summary of the method: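 hNPC spheres (primary, GW 16-19 fetal cortex), single sphere/well, EGF+FGF medium; 72 h compound, no renewal; BrdU pulse last 16 h; luminescent ELISA; activity vs DMSO baseline; growth-factor withdrawal as positive control.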

[2] = IUF_NPC1a_proliferation_area_72hr: Leibniz Research Institute for Environmental Medicine (IUF) 72-hour Neural Progenitor Cell Proliferation Area Assay (NPC1a) (AID 2284208)
Summary of the method: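 hNPC spheres (human fetal cortex, GW 16-19), one per poly-Hema U-bottom well; EGF+FGF medium; dosed day 0, no re-dosing; 72 h, 37C, 5% CO2; phase-contrast sphere area; DMSO = baseline; minus-GF = positive ctrl.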

[3] = IUF_NPC1_viability_72hr: Viability Assessment at 72 hours in the Leibniz Research Institute for Environmental Medicine (IUF) Neural Progenitor Cell Proliferation Assay (NPC1) (AID 2284209)
Summary of the method: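 Single spheres (0.25-0.35 mm) of human fetal cortex-derived neural progenitor cells were grown in proliferation medium with EGF and FGF at 37C and 5% CO2. They were exposed for 72 h without renewal, and viability was read by alamar blue resorufin fluorescence.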

[4] = IUF_NPC2c_oligodendrocyte_migration_120hr: Leibniz Research Institute for Environmental Medicine (IUF) 120-hour Neural Progenitor Cell Migration Assay for Oligodendrocyte Migration (NPC2c) (AID 2284297);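 also: O4-positive oligodendrocyte migration distance divided by radial glia migration distance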
Summary of the method: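 hNPC spheres (GW 16-19 cortex), PDL/laminin, DMEM/F12 3:1 + 1% N2, 37C. Dosing day 0–5, half feed day 3, DMSO ≤0.1%. Fixed 120 h; O4 ICC + Hoechst, HCI. Readout: mean oligodendrocyte distance from sphere edge / radial glia distance.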

[5] = IUF_NPC2a_radial_glia_migration_120hr: Leibniz Research Institute for Environmental Medicine (IUF) 120-hour Neural Progenitor Cell Migration Assay for Radial Glia Migration (NPC2a) (AID 2284298)
Summary of the method: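 Hoechst-stained nuclei imaged at 120 h; algorithm maps sphere core by densest nuclei, sets migration edge at density threshold, gives radial glia migration distance (um) per well vs DMSO. hNPC spheres (0.3 mm), PDL/laminin, DMEM/F12 3:1 + 1% N2.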

[6] = IUF_NPC2a_radial_glia_migration_72hr: Leibniz Research Institute for Environmental Medicine (IUF) 72-hour Neural Progenitor Cell Migration Assay for Radial Glia Migration (NPC2a) (AID 2284299)
Summary of the method: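 Human fetal neural progenitor spheres (0.3 mm) plated on poly-D-lysine/laminin in N2 differentiation medium and exposed from day 0 at 7 concentrations; radial glia migration distance from sphere edge measured at 72 h on brightfield images, mean of four directions, vs DMSO.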

[7] = IUF_NPC2b_neuronal_migration_120hr: Leibniz Research Institute for Environmental Medicine (IUF) 120-hour Neural Progenitor Cell Migration Assay for Neuron Migration (NPC2b) (AID 2284300)
Summary of the method: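 hNPC spheres, PDL/laminin, DMEM:F12 3:1 + 1% N2, 37C/5% CO2; 7 concentrations + solvent control (DMSO ≤0.1%), 5 d exposure, half-feed day 3. Fix 120 h, TUBB3 ICC, HCI: mean neuron migration distance ÷ glia distance.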

[8] = IUF_NPC3_neuronal_differentiation_120hr: Leibniz Research Institute for Environmental Medicine (IUF) 120-hour Neuronal Differentiation Assay (NPC3) (AID 2284301)
Summary of the method: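 Primary human fetal neural progenitor spheres (GW 16-19, 0.3 mm) plated on poly-D-lysine/laminin in N2 medium, exposed from day 0 for 120 h with half-medium refresh at day 3. TUBB3+ cells as percent of Hoechst nuclei in migration area; DMSO baseline.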

[9] = IUF_NPC4_neurite_length_120hr: Leibniz Research Institute for Environmental Medicine (IUF) 120-hour Neuronal Morphology Assay for Neurite Length (NPC4) (AID 2284302)
Summary of the method: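 Human fetal cortex (GW 16-19) neural progenitor spheres, 0.3 mm, were plated on poly-D-lysine/laminin in N2 differentiation medium and exposed from day 0 for 120 h, half-feeding at day 3. Mean TUBB3+ neurite length (µm) came from skeletonized images, relative to DMSO.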

[10] = IUF_NPC4_neurite_area_120hr: Leibniz Research Institute for Environmental Medicine (IUF) 120-hour Neuronal Morphology Assay for Neurite Area (NPC4) (AID 2284305; active = hit-call score of the fitted dose curve at least 0.9, where 1 is the maximum)
Summary of the method: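 Human fetal cortex-derived neural progenitor spheres (0.3 mm, GW 16-19) plated on poly-D-lysine/laminin in N2 differentiation medium and exposed from day 0 for 120 h across 7 concentrations plus solvent control. Neurite area is mean pixel area per TUBB3-positive neuron via skeletonization, analysed relative to DMSO.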

[11] = IUF_NPC2-5_cytotoxicity_72hr: Cytotoxicity Assessment at 72 hours in the Leibniz Research Institute for Environmental Medicine (IUF) Neural Progenitor Cell Migration and Differentiation Assay for Cytotoxicity (NPC2-5) (AID 2284306; active = hit-call score of the fitted dose curve at least 0.9, where 1 is the maximum;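 also: LDH release into supernatant measured by resorufin fluorescence marking membrane damage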)
Summary of the method: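 Human fetal (GW 16-19) neural progenitor spheres, 0.3 mm, plated on poly-D-lysine/laminin in N2 differentiation medium and exposed from day 0 to 7 concentrations plus solvent control (DMSO ≤0.1%). LDH-dependent resazurin-to-resorufin fluorescence in supernatant at 72 h.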

[12] = IUF_NPC2-5_cytotoxicity_120hr: Cytotoxicity Assessment at 120 hours in the Leibniz Research Institute for Environmental Medicine (IUF) Neural Progenitor Cell Migration and Differentiation Assay (NPC2-5) (AID 2284307; active = hit-call score of the fitted dose curve at least 0.9, where 1 is the maximum)
Summary of the method: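 hNPC spheres on PDL/laminin, N2 medium, 37C; 7 concs + solvent control, DMSO ≤0.1%; 5-day exposure, half medium changed day 3. LDH in supernatant at 120 h, resazurin→resorufin fluorescence, gain-of-signal.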

[13] = IUF_NPC2-5_cell_number_120hr: Cell Number Assessment at 120 hours in the Leibniz Research Institute for Environmental Medicine (IUF) Neural Progenitor Cell Migration and Differentiation Assay (NPC2-5) (AID 2284308);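 also: count of Hoechst-stained nuclei in migration zone around plated human neural progenitor spheres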
Summary of the method: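 Hoechst-stained nuclei within the migration area were counted by automated high content imaging after 120 h. Single hNPC spheres differentiated on poly-D-lysine/laminin in DMEM/F12 (3:1) with 1% N2, compound present throughout, DMSO ≤0.1%.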

[14] = IUF_NPC1_cytotoxicity_72hr: Cytotoxicity Assessment at 72 hours in the Leibniz Research Institute for Environmental Medicine (IUF) Neural Progenitor Cell Proliferation Assay (NPC1) (AID 2284332; active = hit-call score of the fitted dose curve at least 0.9, where 1 is the maximum;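 also: rising LDH signal means more cytotoxicity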)
Summary of the method: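 Human fetal neural progenitor spheres (0.3 mm) in EGF/FGF proliferation medium, 37C, exposed 72 h without renewal. LDH release in supernatant read by resorufin fluorescence; gain of signal scored relative to dynamic range.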

Measured: AC50

CCCCOCCOP(=O)(O)OCCOCCCC
active: [3] 2460 nM
inactive: all other assays above
